NOD2 RIPK2 PPI = NOD2-RIPK2 binding disruptors in cells, primary screen, fluorescence, CHO cells, BLA complementation; Receptor-interacting serine/threonine-protein kinase 2 (Homo sapiens), O43353; CCF4 ratio; inhibition, % at 4.98 µM; 360,000 tested, 0.38% active; AID 624267, 2012; in the data active = inhibition above about 21%
Target sequence (O43353 whole entry, looked up): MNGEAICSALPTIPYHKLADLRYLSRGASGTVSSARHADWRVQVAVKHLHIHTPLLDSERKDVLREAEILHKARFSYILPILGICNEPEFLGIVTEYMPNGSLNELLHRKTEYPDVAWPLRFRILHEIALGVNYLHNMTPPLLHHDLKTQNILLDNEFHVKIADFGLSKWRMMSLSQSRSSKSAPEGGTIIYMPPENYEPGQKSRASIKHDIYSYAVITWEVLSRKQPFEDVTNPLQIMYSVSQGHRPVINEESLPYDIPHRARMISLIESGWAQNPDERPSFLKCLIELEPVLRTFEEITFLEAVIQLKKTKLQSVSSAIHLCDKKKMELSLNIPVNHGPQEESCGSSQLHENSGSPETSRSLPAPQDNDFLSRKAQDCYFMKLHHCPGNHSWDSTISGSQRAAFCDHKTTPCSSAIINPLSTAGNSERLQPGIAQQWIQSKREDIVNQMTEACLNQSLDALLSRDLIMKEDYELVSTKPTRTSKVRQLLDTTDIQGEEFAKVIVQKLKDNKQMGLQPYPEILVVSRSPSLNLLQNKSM
ABCB6 inh MLPCN = ABCB6 transporter inhibitors, primary screen, K562-ABCB6 cells, flow cytometry, MLPCN library; ATP-binding cassette sub-family B member 6 (Homo sapiens), Q9NP58; K562-ABCB6 porphyrin accumulation, 1 h; hits give low values; fluorescence ratio to DMSO, % at 10 µM; 360,000 tested, 0.19% active; AID 602162, 2011;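 active = fluorescence ratio to DMSO below 75%, the collection mean minus 3 SD; inconclusive = too few cells collected in the well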;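 note: signal is porphyrin accumulated inside mitochondria; lower ratio means ABCB6 inhibition with less porphyrin fluorescence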
TLR9-MyD88 block = inhibitors of TLR9-MyD88 association in cells, primary screen, cell-based, CHO, BLA complementation, fluorescence; CCF4 FRET ratio; inhibition, % at 4.98 µM; 340,000 tested, 0.21% active; AID 504734, 2011;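 active = inhibition above the mean over all tested compounds plus 3 SD, cut at about 21% in these data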
Myeloid diff MLP = induction of myeloid progenitor differentiation, primary screen, cell-based, flow cytometry, MLPCN library | 360,000 tested, 1% active | calls only at 10 µM | ER-HoxA9 myeloid progenitors, lysozyme-GFP differentiation;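 active = normalized GFP-positive differentiation at or above the plate's own cutoff, the solvent-only control mean plus 3 SD; inconclusive = no clear call, values can overlap the other calls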;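 note: cells exposed to compound for four days before flow analysis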
TLR4-MyD88 BLA = inhibitors of TLR4-MyD88 association in cells, primary screen, cell-based, HeLa CL3-4, BLA complementation, FRET ratio; inhibition, % at 8.4 µM; 200,000 tested, 0.18% active; HeLa CL3-4 TLR4/MyD88 BLA complementation; AID 861, 2007; Toll-like receptor 4 (Homo sapiens) + Myeloid differentiation primary response protein …; in the data active = inhibition above about 25%
Myeloid diff CP1 = inducers of myeloid progenitor differentiation, confirmation, cell-based, GFP/Mac1 flow cytometry, cherry pick 01; shares compounds with Myeloid diff MLP; ER-HoxA9 myeloid progenitors, GFP/Mac1 double-positive flow; calls only; 2,300 tested, 2% active; AID 651706, 2012;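 active = share of green or green-and-red cells above 9 and 9% in run 1 or 4 and 3% in run 2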
GFP autofluor = flagged as fluorescent in myeloid differentiation counter-screen. shares compounds with Myeloid diff MLP. ER-HoxA9 myeloid progenitors, no estrogen, GFP autofluorescence flow cytometry; vehicle wells 0%, positive control 100%. fluorescence response, % (concentration not given with the values). 2,300 tested, 7.4% active. AID 651707;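 active = over 5% cells positive for green fluorescent reporter, or over 2% positive for both it and APC stain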
A number is an active result; . = inactive; ? = inconclusive; / = no result shown; + = active, no number. Compounds with a hit are over-represented: about 1.7% of the library has one in this group of screens.

SMILES | NOD2 RIPK2 PPI | ABCB6 inh MLPCN | TLR9-MyD88 block | Myeloid diff MLP | TLR4-MyD88 BLA | Myeloid diff CP1 | GFP autofluor
Cn1cncc1C#Cc1ccc2cc(CCO)oc(=O)c2c1 | . | . | . | . | / | / | /
CC(C)OCCCNC(=O)CCCC(=O)Nc1ccc(OCCc2ccccc2)cc1 | . | . | . | . | / | / | /
CCCCn1nc(C(=O)N(CC)CC(=O)Nc2c(F)cccc2F)c2ccccc2c1=O | . | . | . | . | / | / | /
O=C(Nc1ccncc1)c1cccc(S(=O)(=O)N2CCN(c3ccc(F)cc3)CC2)c1 | . | . | . | . | / | . | .
C=CCn1c(NCCc2ccccc2)nc2c1c(=O)n(C)c(=O)n2C | . | . | . | . | . | / | /
COc1ccccc1C=Cc1ccnc2ccccc12 | . | . | . | . | / | / | /
O=C(/C=C/c1cccc(C(F)(F)F)c1)Nc1cccc(C(F)(F)F)c1 | . | . | . | . | . | . | .
CS(=O)(=O)N(Cc1ccc(Cl)cc1)c1ccc(C(=O)NCCSc2ccccn2)cc1 | . | . | . | + | . | . | .
O=C(C1CC1)N1CCc2cc(S(=O)(=O)NCC3COc4ccccc4O3)ccc21 (centres undefined) | . | . | . | + | . | . | .
Cc1ccc(C(=O)NNC(=O)CSc2nnc(-c3ccncc3)n2-c2ccc(C)cc2)cc1 | . | . | . | . | . | . | .
NS(=O)(=O)c1ccc(Oc2ccc(S(N)(=O)=O)cc2)cc1 | . | . | . | . | . | / | /
Cc1ccc(C(=O)N2CC(=O)NC(=O)C2)cc1 | . | . | . | . | / | / | /
Cc1cc(C)n(C(C)CC(=O)N2CCc3ccccc32)n1 (centres undefined) | . | . | . | . | / | / | /
O=C(NC1CC1)C1CCN(Cc2cnn(-c3ccccc3)c2-n2cccc2)CC1 | . | . | . | + | . | . | .
N#C/C(=C\N1CCN(Cc2ccc3c(c2)OCO3)CC1)c1nc2ccccc2s1 | . | . | . | . | . | + | .
O=C(NC(=S)Nc1cccc(NC(=S)NC(=O)c2ccccc2)c1)c1ccccc1 | . | . | . | + | / | . | .
COc1cccc(-c2c(NC(=O)c3ccco3)n(-c3ccc(C)cc3)nc(C)c2=O)c1 | . | . | . | + | . | . | .
Cc1c(C)c2ccc(OCc3ccc(C(=O)O)o3)c(C)c2oc1=O | . | . | . | . | . | / | /
COc1ccc(CN2CCN(C(=O)Cn3ncn4cccc4c3=O)CC2)c(OC)c1OC | . | . | . | . | / | / | /
C=C(C(=O)c1ccccc1)C(C)CC(=O)c1ccccc1 (centres undefined) | . | . | . | . | . | . | 99
CCOC(=O)c1ccc(NCn2c(=O)oc3ccccc32)cc1 | . | . | . | . | . | . | 44.5
CCOc1ccccc1CN1CCCC(CNC(=O)Cc2ccc(OC)cc2)C1 (centres undefined) | . | . | . | . | / | / | /
NNC(=O)[C@H]1C[C@@H]1c1ccccc1 | . | . | . | . | . | / | /
Cc1ccc(C(=O)OCC(=O)c2c[nH]c3ccccc23)cc1NC(=O)c1ccco1 | . | . | . | . | . | . | .
C[C@H](CO)NC(=O)[C@@H]1C[C@H]1[C@@H](NP(=O)(c1ccccc1)c1ccccc1)c1ccccc1 | . | . | . | . | . | / | /
SMILES | NOD2 RIPK2 PPI | ABCB6 inh MLPCN | TLR9-MyD88 block | Myeloid diff MLP | TLR4-MyD88 BLA | Myeloid diff CP1 | GFP autofluor
CCOC(=O)C1CCN(C(=O)COC(=O)/C=C/c2ccc([N+](=O)[O-])cc2)CC1 | . | . | . | . | / | . | .
COc1ccc(-c2cc(C(=O)N3CCCCCC3)c3ccccc3n2)c(OC)c1 | . | . | . | + | / | . | .
COc1ccc(C2=Nn3c([n+](C)c4ccccc43)SC2)cc1 | . | . | . | ? | . | / | /
NC(c1csc(NC(=O)Nc2ccc(OC(F)(F)F)cc2)n1)C1CCCCC1 (centres undefined) | . | . | / | . | / | / | /
Cc1nn(CC(=O)NCc2ccccc2Cl)c(C)c1[N+](=O)[O-] | . | . | . | + | . | . | .
c1ccc(Nc2cccc3ccccc23)cc1 | . | . | . | . | / | . | .
CCc1nonc1NC(=O)COc1ccc(Cl)c(C)c1 | . | . | . | . | / | . | .
O=C(COC(=O)c1cccnc1Cl)Nc1ccc2c(c1)OCCO2 | . | . | . | + | . | . | .
COc1ccc(-n2nc(C(=O)NCC(=O)N3CCN(c4cccc(Cl)c4)CC3)c3ccccc3c2=O)c(OC)c1 | . | . | . | . | / | . | .
CCOc1ccc(OCc2ccc(C(=O)Nc3cccnc3)cc2)cc1 | . | . | . | . | / | / | /
CN1CCC(N(C)C(=O)c2cc(-c3ccc(F)cc3)nc3ccccc23)CC1 | . | . | . | . | / | / | /
COc1cccc(-c2sc3ccccc3c2-c2ccc(OCCN3CCCCC3)cc2)c1 | . | . | . | . | / | . | .
Cc1ccccc1Nc1nc(N)nc(CSc2n[nH]c(N)n2)n1 | . | . | . | + | / | . | .
COC(=O)C1CC2=C(CCCC2=O)NC1=O (centres undefined) | . | . | . | . | / | . | .
COc1ccccc1-n1c(=S)sc2c(=O)n(Cc3ccco3)c(SC)nc21 | . | . | . | . | . | . | .
O=C(CN1C(=O)NC2(CCCCC2)C1=O)Nc1ccccc1Cl | . | . | . | . | . | . | .
Cc1cccc(OCCOC(=O)c2c(-c3ccccc3)noc2C)c1 | . | . | . | + | / | . | .
N/C(=N\OC(=O)C12CC3CC(CC(C3)C1)C2)c1cccnc1 | . | . | . | . | . | . | .
Cc1c(NC(=O)C(C)Sc2nc3ccccc3c(=O)n2CCO)c(=O)n(-c2ccccc2)n1C (centres undefined) | . | . | . | . | . | . | .
O=C(Cn1ccc2ccccc2c1=O)NCC(=O)Nc1ccc(F)cc1F | . | . | . | . | / | / | /
COc1ccc(C=C2C(=O)OC(C)(C)OC2=O)cc1OC | . | . | . | . | / | / | /
COc1ccc(C(=O)OCc2cc(C)ccc2C)cc1S(=O)(=O)N1CCCC1 | . | . | . | + | / | . | .
CCCCn1nc(NC(=O)COC)c2cc3cc(OC)ccc3nc21 | . | . | . | . | / | . | .
C[C@H]1CN([C@@H](C)CO)C(=O)CCCn2nncc2CO[C@H]1CN(C)C(=O)CCC(F)(F)F | . | . | . | . | / | . | .
COc1ccc(S(=O)(=O)N2CCN(CCOc3ccccc3Cl)CC2)cc1OC | . | . | . | . | / | . | .

Assay outcomes deposited in PubChem by several laboratories.
